Measured values from PubChem BioAssay (NCI).
The panel holds about 83,000 compounds, 20% with a hit somewhere; the sample as a whole holds those more often.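 Single-concentration screen, 48 h exposure, 96-well plates. Endpoint: percent growth. Below 10 = active.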 The source made the active and inactive calls.

Columns and labels:
Experiment in all cases: NCI-60 one-dose screen, 48 h (100 = growth as untreated, 0 = no growth, -100 = all killed)
RPMI-8226 leukemia = details: 10 µM unless noted
OVCAR-8 ovarian = details: 10 µM unless noted
OVCAR-5 ovarian = details: 10 µM unless noted
OVCAR-4 ovarian = details: 10 µM unless noted
SK-OV-3 ovarian = details: 10 µM unless noted
IGROV1 ovarian = details: 10 µM unless noted
OVCAR-3 ovarian = details: 10 µM unless noted
HS 578T breast = details: 10 µM unless noted
NCI/ADR-RES ovarian = details: 10 µM unless noted
T-47D breast = details: 10 µM unless noted
BT-549 breast = details: 10 µM unless noted
MDA-MB-435 melanoma = details: 10 µM unless noted
SW-620 colon = details: 10 µM unless noted
MCF7 breast = details: 10 µM
HCT-116 colon = details: 10 µM unless noted
HCC-2998 colon = details: 10 µM unless noted
KM12 colon = details: 10 µM unless noted

Measured: growth

COc1nccc2cc3c(=O)n4c(cc5ccccc54)c(=O)n3c12
inactive: RPMI-8226 leukemia 95.7% | OVCAR-8 ovarian 111% | OVCAR-5 ovarian 107% | OVCAR-4 ovarian 97.3% | SK-OV-3 ovarian 102% | IGROV1 ovarian 66.9% | OVCAR-3 ovarian 103% | HS 578T breast 106% | NCI/ADR-RES ovarian 100% | T-47D breast 68.4% | BT-549 breast 104% | MDA-MB-435 melanoma 110% | SW-620 colon 101% | MCF7 breast 49.1% | HCT-116 colon 104% | HCC-2998 colon 104%

O=[N+]([O-])c1cc2c(ccc3occc32)o1
active: MDA-MB-435 melanoma -75.1% | MCF7 breast 9.95% | HCT-116 colon 7.94%
inactive: RPMI-8226 leukemia 36.5% | OVCAR-8 ovarian 30% | OVCAR-5 ovarian 72.7% | OVCAR-4 ovarian 66.6% | SK-OV-3 ovarian 14.7% | IGROV1 ovarian 27.1% | OVCAR-3 ovarian 39.4% | HS 578T breast 50.4% | NCI/ADR-RES ovarian 29.2% | T-47D breast 95.1% | BT-549 breast 22% | SW-620 colon 27.6% | HCC-2998 colon 10.9% | KM12 colon 28.6%

CN(O)c1nc(N(C)O)nc(N2CCOCC2)n1
active: OVCAR-4 ovarian 1.09% | SK-OV-3 ovarian 8.47% | OVCAR-3 ovarian 5.41%
inactive: RPMI-8226 leukemia 36.8% | OVCAR-8 ovarian 33.8% | OVCAR-5 ovarian 68.9% | IGROV1 ovarian 20.1% | HS 578T breast 75.9% | NCI/ADR-RES ovarian 21.6% | T-47D breast 40.9% | BT-549 breast 60.5% | MDA-MB-435 melanoma 42.5% | SW-620 colon 52.4% | MCF7 breast 15.9% | HCT-116 colon 12.2% | HCC-2998 colon 40.5% | KM12 colon 45.8%

Cc1ccc(Nc2nc(N)c3ccccc3n2)cc1Cl
inactive: RPMI-8226 leukemia 24% | OVCAR-8 ovarian 57.8% | OVCAR-5 ovarian 75.5% | OVCAR-4 ovarian 55.7% | SK-OV-3 ovarian 80.4% | IGROV1 ovarian 57.3% | OVCAR-3 ovarian 63.5% | HS 578T breast 101% | NCI/ADR-RES ovarian 45.5% | T-47D breast 58.1% | BT-549 breast 85.8% | MDA-MB-435 melanoma 92.1% | SW-620 colon 67.7% | MCF7 breast 68.7% | HCT-116 colon 28.8% | HCC-2998 colon 51.6% | KM12 colon 56%

COc1ccc(-c2cc(=O)c3c(OC)c4ccoc4c(/C=C/C=O)c3o2)cc1
inactive: OVCAR-8 ovarian 28.5% | OVCAR-5 ovarian 77.1% | OVCAR-4 ovarian 37.2% | SK-OV-3 ovarian 84% | IGROV1 ovarian 72.7% | OVCAR-3 ovarian 18.3% | HS 578T breast 39.2% | NCI/ADR-RES ovarian 33.5% | MDA-MB-435 melanoma 21.5% | SW-620 colon 19.6% | MCF7 breast 17.3% | HCC-2998 colon 92.3% | KM12 colon 80%
active: RPMI-8226 leukemia 0.179% | T-47D breast 1.64% | BT-549 breast -22.9% | HCT-116 colon -73%

Nc1ncnc(N)c1NC(=O)c1ccc(OCc2ccccc2)cc1
inactive: RPMI-8226 leukemia 105% | OVCAR-8 ovarian 102% | OVCAR-5 ovarian 106% | OVCAR-4 ovarian 107% | SK-OV-3 ovarian 102% | IGROV1 ovarian 106% | OVCAR-3 ovarian 110% | HS 578T breast 103% | NCI/ADR-RES ovarian 113% | T-47D breast 96% | BT-549 breast 107% | MDA-MB-435 melanoma 109% | SW-620 colon 98.1% | MCF7 breast 103% | HCT-116 colon 111% | HCC-2998 colon 115% | KM12 colon 104%

O=C(Nc1ccc(N2CCNCC2)cn1)c1[nH]ncc1Nc1ncnc2sccc12
inactive: OVCAR-5 ovarian 67% | OVCAR-4 ovarian 21.3% | SK-OV-3 ovarian 70.4% | IGROV1 ovarian 78.1% | OVCAR-3 ovarian 33.2% | HS 578T breast 69.9% | NCI/ADR-RES ovarian 91% | BT-549 breast 93.4% | MCF7 breast 20.1% | HCC-2998 colon 52.6% | KM12 colon 57.3%
active: RPMI-8226 leukemia 1.87% | OVCAR-8 ovarian -33.5% | T-47D breast -4.16% | MDA-MB-435 melanoma -86.1% | SW-620 colon -89.2% | HCT-116 colon -68.2%

COc1ccc(C2=NN(/C=C3\SC(=O)NC3=Nc3ccc(F)cc3)C(c3ccc(F)cc3)C2)cc1 (stereo not given)
inactive: RPMI-8226 leukemia 88.7% | OVCAR-8 ovarian 95.3% | OVCAR-5 ovarian 96.1% | OVCAR-4 ovarian 101% | SK-OV-3 ovarian 102% | IGROV1 ovarian 97.9% | OVCAR-3 ovarian 104% | HS 578T breast 99% | NCI/ADR-RES ovarian 103% | T-47D breast 89.7% | BT-549 breast 98% | MDA-MB-435 melanoma 106% | SW-620 colon 99.2% | MCF7 breast 94.5% | HCT-116 colon 105% | HCC-2998 colon 101% | KM12 colon 98.2%

CCOC(=O)c1cc2c(n1Cc1cc(OC)cc(OC)c1)-c1oncc1CCC2
inactive: RPMI-8226 leukemia 20.2% | OVCAR-8 ovarian 19.5% | OVCAR-5 ovarian 58.9% | OVCAR-4 ovarian 37.7% | HS 578T breast 21.5% | T-47D breast 66.8% | BT-549 breast 25.2% | SW-620 colon 24.7% | MCF7 breast 12.5% | HCT-116 colon 15.1% | HCC-2998 colon 19.3% | KM12 colon 19.1%
active: SK-OV-3 ovarian -0.349% | IGROV1 ovarian -38.4% | OVCAR-3 ovarian -35.7% | NCI/ADR-RES ovarian 6.97% | MDA-MB-435 melanoma -24.9%

CC1=C(C(=O)OCC2CCN(C(=O)OC(C)(C)C)CC2)[C@@H](c2cccc(C#N)c2)C2=C(CC(C)(C)CC2=O)N1
inactive: RPMI-8226 leukemia 32.3% | OVCAR-8 ovarian 37.5% | OVCAR-5 ovarian 70.2% | OVCAR-4 ovarian 67.3% | SK-OV-3 ovarian 66.5% | IGROV1 ovarian 45.4% | OVCAR-3 ovarian 52.4% | HS 578T breast 64.5% | NCI/ADR-RES ovarian 44.7% | T-47D breast 56.1% | BT-549 breast 50.3% | MDA-MB-435 melanoma 41.4% | SW-620 colon 29.6% | MCF7 breast 30.5% | HCT-116 colon 17.1% | HCC-2998 colon 75.6% | KM12 colon 36%

NNC(=O)CNC(=O)Nc1n[nH]c(=S)s1
inactive: RPMI-8226 leukemia 93% | OVCAR-8 ovarian 104% | OVCAR-5 ovarian 97.6% | OVCAR-4 ovarian 117% | SK-OV-3 ovarian 99.8% | IGROV1 ovarian 102% | OVCAR-3 ovarian 108% | HS 578T breast 90.9% | NCI/ADR-RES ovarian 104% | T-47D breast 101% | BT-549 breast 116% | MDA-MB-435 melanoma 110% | SW-620 colon 102% | MCF7 breast 93.8% | HCT-116 colon 94.1% | HCC-2998 colon 106% | KM12 colon 100%

O=C(NN1C(=O)CSC1c1ccc(Cl)cc1)c1[nH]c2ccc(F)cc2c1-c1ccccc1 (stereo not given)
inactive: RPMI-8226 leukemia 25% | OVCAR-8 ovarian 35.2% | OVCAR-5 ovarian 72% | OVCAR-4 ovarian 47.4% | SK-OV-3 ovarian 87.2% | IGROV1 ovarian 36.8% | OVCAR-3 ovarian 47.9% | HS 578T breast 94.6% | NCI/ADR-RES ovarian 43.3% | T-47D breast 52.1% | BT-549 breast 50.9% | MDA-MB-435 melanoma 44.9% | SW-620 colon 77.8% | MCF7 breast 14.6% | HCT-116 colon 31.6% | KM12 colon 44.8%
active: HCC-2998 colon 6.69%

Nc1nc(N)c2c(n1)NC1(C=C(O)c3ccccc31)C1=C(N2)c2ccccc2C1=O (stereo not given)
inactive: RPMI-8226 leukemia 107% | OVCAR-8 ovarian 103% | OVCAR-5 ovarian 116% | OVCAR-4 ovarian 98.1% | SK-OV-3 ovarian 121% | IGROV1 ovarian 92.3% | OVCAR-3 ovarian 113% | HS 578T breast 111% | NCI/ADR-RES ovarian 107% | T-47D breast 112% | BT-549 breast 112% | MDA-MB-435 melanoma 125% | SW-620 colon 99.4% | MCF7 breast 97.1% | HCT-116 colon 101% | HCC-2998 colon 109% | KM12 colon 109%

C#CCn1cc(C=C2C(=O)N(C)C(=O)N(C)C2=O)c2cc(Cl)ccc21
inactive: RPMI-8226 leukemia 105% | OVCAR-8 ovarian 107% | OVCAR-5 ovarian 108% | OVCAR-4 ovarian 109% | SK-OV-3 ovarian 115% | IGROV1 ovarian 102% | OVCAR-3 ovarian 108% | HS 578T breast 91.4% | NCI/ADR-RES ovarian 107% | T-47D breast 112% | BT-549 breast 116% | MDA-MB-435 melanoma 103% | SW-620 colon 99.5% | MCF7 breast 100% | HCT-116 colon 109% | HCC-2998 colon 112% | KM12 colon 104%

Cn1cc([C@@H]2Nc3ccc4[nH]ncc4c3[C@H]3[C@H]4CCC(C4)[C@H]32)c(C(F)(F)F)n1
active: MDA-MB-435 melanoma -1.69%
inactive: RPMI-8226 leukemia 46.6% | OVCAR-8 ovarian 62.5% | OVCAR-5 ovarian 79.4% | OVCAR-4 ovarian 77.4% | SK-OV-3 ovarian 77.4% | IGROV1 ovarian 56.7% | OVCAR-3 ovarian 34.7% | HS 578T breast 34% | NCI/ADR-RES ovarian 31.3% | T-47D breast 52.6% | BT-549 breast 54.6% | SW-620 colon 23.5% | MCF7 breast 25% | HCT-116 colon 27.6% | HCC-2998 colon 82.8% | KM12 colon 36.5%

CCCCCCc1cc2cc(-c3csc(/C=C/c4ccccc4)n3)c(=O)oc2cc1O
inactive: OVCAR-8 ovarian 20% | OVCAR-5 ovarian 81.7% | OVCAR-4 ovarian 36.8% | SK-OV-3 ovarian 47% | IGROV1 ovarian 37.2% | NCI/ADR-RES ovarian 20.2% | BT-549 breast 41.4% | HCT-116 colon 12% | KM12 colon 15.8%
active: RPMI-8226 leukemia -1.82% | OVCAR-3 ovarian 2.25% | HS 578T breast 3.39% | T-47D breast 5.5% | MDA-MB-435 melanoma -72.2% | SW-620 colon 1.96% | MCF7 breast 8.1% | HCC-2998 colon -25.1%

CN1CCN(Cc2ccc(NC(=O)c3cncc(C#Cc4nc(N)nc5[nH]ncc45)c3)cc2C(F)(F)F)CC1
inactive: RPMI-8226 leukemia 55.2% | OVCAR-8 ovarian 100% | OVCAR-5 ovarian 108% | OVCAR-4 ovarian 88.8% | SK-OV-3 ovarian 122% | IGROV1 ovarian 109% | OVCAR-3 ovarian 66.5% | HS 578T breast 99.1% | NCI/ADR-RES ovarian 114% | T-47D breast 93.5% | BT-549 breast 82.9% | MDA-MB-435 melanoma 81.5% | SW-620 colon 28% | MCF7 breast 69.1% | HCT-116 colon 49.1% | HCC-2998 colon 133% | KM12 colon 81.9%

CCN(CC)CCCNc1ccnc2cc3ccccc3cc12
inactive: RPMI-8226 leukemia 74.2% | OVCAR-8 ovarian 60.1% | OVCAR-5 ovarian 84.7% | OVCAR-4 ovarian 77.4% | SK-OV-3 ovarian 72.4% | IGROV1 ovarian 81.2% | OVCAR-3 ovarian 74.5% | HS 578T breast 68.4% | NCI/ADR-RES ovarian 71.1% | T-47D breast 66% | BT-549 breast 94.2% | MDA-MB-435 melanoma 87.3% | SW-620 colon 83% | MCF7 breast 81.7% | HCT-116 colon 60.1% | HCC-2998 colon 78.7% | KM12 colon 80.8%
